The results in this text go back to PubChem BioAssay AID2018 (Sanford-Burnham Center for Chemical Genomics, 2009).

In general, inhibition refers to the change of the read-out against control, counted positive when it falls.

The structures appear in SMILES notation. The campaign covered roughly 1,200 compounds. About 600 (50%) were called active. So high a share suggests a set chosen from earlier hits. This is one part of the list. Results with a measured potency or affinity are listed apart. Unmarked numbers belong to inactive results. Rule as the data show it: active = inhibition above about 42%; inactive = the rest.

The target in the experiment is SUMO-conjugating enzyme UBC9 (Homo sapiens) (UniProt P63279). In words: SUMOylation inhibitor hit validation, confirmation, SUMOylation inhibitor project, biochemical, AlphaScreen (AID 2018). The settings on record: AlphaScreen in vitro SUMOylation assay; at 35 µM; active compounds read high. (In general: In Alpha technology, singlet oxygen from a donor bead excites a nearby acceptor bead.)
SUMO-conjugating enzyme UBC9 (Homo sapiens), sequence (P63279 whole entry, looked up): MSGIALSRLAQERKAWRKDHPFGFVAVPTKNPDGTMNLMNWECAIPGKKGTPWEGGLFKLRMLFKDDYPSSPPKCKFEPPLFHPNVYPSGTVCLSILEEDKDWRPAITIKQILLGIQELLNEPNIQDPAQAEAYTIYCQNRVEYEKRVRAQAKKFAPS
For `CCc1ccc2c(c1)c1nc(C)sc1n2CC`, the inhibition is 20.9%.

For the molecule `COc1ccccc1/C=C/C=N/NC(=O)c1cc(-c2ccco2)[nH]n1`, the inhibition is 60.4% (active).

Take `COc1ccc(CCn2c(N)c(C(=O)NCc3ccco3)c3nc4ccccc4nc32)cc1OC`: the inhibition was 9.7%.

In the case of `Cc1cc2oc(C(=O)Nc3ccc(S(=O)(=O)Nc4nccs4)cc3)cc(=O)c2cc1Cl`, the inhibition is 75% (active).

Turning to `NS(=O)(=O)c1cnccc1Nc1ccc(Cl)cc1`, the inhibition was -32.2%.

On to `COc1ccc(S(=O)(=O)C(C#N)c2nc3ccccc3nc2N2CCCCC2)cc1` (configuration not stated), for which the inhibition was 42.8% (active).

With `Nc1c(C(=O)Nc2ccccc2)sc2nc(-c3ccco3)ccc12`, the inhibition is -10.2%.

Take `CCCCn1c(NC(C)=O)c(C#N)c2nc3ccccc3nc21`: the inhibition was 15.5%.

Take `COc1ccc(C(=O)Nc2nc3c(s2)Cc2cc(OC)ccc2-3)cc1`: the inhibition is 59.7% (active).

On to `CC1(C)Nc2ccc(O)cc2-c2c1ssc2=S`, for which the inhibition was 59.8% (active).

For the molecule `NC(=O)c1sc2nc(-c3ccco3)ccc2c1N`, the inhibition was 20%.

For the molecule `O=C(CCc1ccccc1)NNc1cc(N2CCCCC2)nc(N2CCCCC2)n1`, the inhibition was 50% (active).

For the molecule `Nc1ccc2oc(-c3cccs3)nc2c1`, the inhibition was -13.9%.

Take `Cc1ccc(-c2[nH]c(-c3ccc(C(=O)O)cc3)nc2-c2ccccc2)cc1`: the inhibition was 49.3% (active).

Take `Cc1cc(C)c(C(N)=O)c(Nc2cccc3ccccc23)n1`: the inhibition is 24.4%.

`Nc1ccc(N(CCO)CCO)cc1`: the inhibition was 38.6%.

In the case of `Nc1ccc2c(c1)sc1ccccc12`, the inhibition was 20.5%.

For `O=S(=O)(Nc1ccc2c(c1)nc1n2CCN(Cc2ccccc2)C1)c1ccccc1`, the inhibition is -3.3%.

As for `COc1ccc2nc(NC(=O)CCc3ccc(OC)c(OC)c3)sc2c1`, the inhibition is -27%.

Turning to `O=C(CSc1ccc(Br)c2cccc(Cl)c12)Nc1ccc(S(=O)(=O)Nc2nccs2)cc1`, the inhibition is 101% (active).

On to `CCC(=O)N1CCc2cc(S(=O)(=O)NC(C(=O)NCc3ccc(C)cc3)C(C)C)ccc21` (configuration not stated), for which the inhibition is 37.4%.

As to `O=C1CC(CC(=O)N/N=C/c2ccccc2[N+](=O)[O-])=NN1`, the inhibition was 26.8%.

On to `O=C(O)CSc1cc(C(=O)c2ccccc2O)cn2c(=O)c3c(-c4ccccc4)csc3nc12`, for which the inhibition is 99.2% (active).

Turning to `CC(C)c1ccc(NC(=O)C[n+]2ccn(C3=C([O-])c4ccccc4C3=O)c2)cc1`, the inhibition was 61.2% (active).

With `Cc1nc2ccc(-c3nc4cc(N)ccc4o3)cc2[nH]1`, the inhibition is -11.6%.

`Cc1ccc(C)n1-c1nccc(-c2cccs2)n1`: the inhibition was 21.2%.

As for `[O-]/C(=C(\C(=S)Nc1cccc2ccccc12)[n+]1cccc(CO)c1)c1ccc(Cl)s1`, the inhibition was 31.7%.

For the molecule `CCN(CC)C(=O)COc1ccc2oc(-c3ccco3)cc(=O)c2c1`, the inhibition was -1.1%.

With `CCOC(=O)c1c(C)oc2c1C(=O)c1ccccc1C2=O`, the inhibition was 47.8% (active).

As for `CCOC(=O)CCc1c(C)c(C#N)c2[nH]c3ccccc3n2c1=O`, the inhibition was 73.9% (active).

On to `O=[N+]([O-])c1cc2c(cc1/C=N/n1c(-c3ccccn3)n[nH]c1=S)OCO2`, for which the inhibition was 82.5% (active).

Take `CN(C)c1cc(Nc2cccc(O)c2)c([N+](=O)[O-])c2nonc12`: the inhibition is 43.3% (active).

`N#Cc1c(-c2ccco2)cc(-c2cccnc2)nc1N`: the inhibition is 26.7%.

As to `O=[N+]([O-])c1c(NCCCO)cc(Sc2nc3ccccc3s2)c2nonc12`, the inhibition is 37.6%.

On to `COCCN=c1scc(-c2ccco2)n1/N=C/c1ccc(O)c(O)c1O`, for which the inhibition is 82.6% (active).

On to `COc1cccc(C(=O)Nc2cccc(C(=O)NC3=NN(c4c(Cl)cc(Cl)cc4Cl)C(=O)C3)c2)c1`, for which the inhibition is 101% (active).

In the case of `COc1cc2cc(NC(C)=O)cc(NCc3ccccc3)c2cc1OC`, the inhibition is 50.6% (active).

Turning to `Cc1ccc(N/N=C2\CC(=O)c3ccccc32)cc1Cl`, the inhibition is 78.3% (active).

As for `CCN(C(=S)Nc1cc(S(=O)(=O)N2CCOCC2)ccc1Cl)c1cccc2ccccc12`, the inhibition is 11.1%.

On to `COc1ccc(-n2c3nc4ccccc4nc3c3c(=N)oc(C)nc32)cc1`, for which the inhibition was 64% (active).

Consider `COCCn1c(N)c(C(=O)NCc2cccs2)c2nc3ccccc3nc21`, for which the inhibition is -23.2%.

Take `COc1cc2c(C#N)c(N3CCCCC3)nc(N)c2c(N)n1`: the inhibition was 47.6% (active).

For `COCC(C)N1C(=O)Cc2c1nc(N)c1c(N)nc(N3CCN(c4ccccc4F)CC3)c(C#N)c21` (configuration not stated), the inhibition was 37.8%.

As for `Cc1nc2c3cc(F)ccc3n(Cc3ccc(F)cc3)c2s1`, the inhibition is 20.7%.

In the case of `NCCc1ccc(O)c(O)c1`, the inhibition is -6.3%.

For `O=C1C(Cl)=C(N2CCN(c3ccccc3[N+](=O)[O-])CC2)C(=O)c2ccccc21`, the inhibition was 101% (active).

As for `CC1=CC2(O)OCCN(CCO)C2=CC1=O` (configuration not stated), the inhibition is 8.3%.
